# Screens as filed in PubChem.
# Rows were chosen to be rich in hits. Some 6.2% of all compounds tested hit in one or more screens of this group.
# AI-2 QS mod: Vibrio harveyi AI-2 quorum sensing modulators, primary screen, JMH597 strain, luminescence/OD600 ratio | Vibrio harveyi JMH597 AI-2 luminescence/OD600 ratio, 9 h; hits give low values; strain lacks LuxN and CqsS sensors; 0 = neutral-control median | activity change, % at 7.5 µM | 0.4% of 300,000 active; in the data active = activity change below about -75%, passing the limit was not always enough;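 note: luminescence divided by OD600 gain over 9 h not by final OD600 alone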
# GRIN3A LBD mod: binders of NR3A ligand-binding domain, primary screen, biophysical, differential scanning fluorimetry, uHTS | Glutamate receptor ionotropic, NMDA 3A (GRIN3A) ligand-binding domain | NR3A LBD differential scanning fluorimetry, Tm shift; 0% = protein alone, 100% = glycine-bound protein | Tm shift relative to glycine control, % at 25 µM | 2.5% of 340,000 active;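 active = melting temperature shift of at least 10% of the positive control shift, at one fixed dose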
# Mot1-301 SUMO: yeast Mot1-301 growth rescue at high temperature, primary screen, SUMOylation pathway inhibitor project, S. cerevisiae, ATP luminescence, 38.5C; S. cerevisiae Mot1-301 growth rescue; percent above DMSO median, 100 means doubled; growth rescue, % at 18.8 µM; 1% of 320,000 active; AID 2716, 2010;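 active = every valid replicate shows activation above 250% relative to neutral control wells; inactive = the rest, any valid replicate at or below 250%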
# NTR1 agonist: agonists of human NTR1, primary screen, imaging, U2OS cells, beta-arrestin-GFP, high content. NTR1-U2OS beta-arrestin-GFP spot imaging, agonist mode. activation, % at 20 µM. 0.17% of 330,000 active. AID 493036, 2011;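 active = activation at or above 40% of the spot to cytoplasm intensity ratio, with at least 20 cells analyzed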
# AHR act: AHR activators, primary screen, cell-based, luminescence, luciferase reporter, human; AID 2796, 2010; AHR-responsive luciferase reporter cells; Aryl hydrocarbon receptor (Homo sapiens), P35869; 2.5% of 320,000 active; activation, % at 5 µM; in the data active = activation above about 47%
# Target sequence (P35869 whole entry, looked up): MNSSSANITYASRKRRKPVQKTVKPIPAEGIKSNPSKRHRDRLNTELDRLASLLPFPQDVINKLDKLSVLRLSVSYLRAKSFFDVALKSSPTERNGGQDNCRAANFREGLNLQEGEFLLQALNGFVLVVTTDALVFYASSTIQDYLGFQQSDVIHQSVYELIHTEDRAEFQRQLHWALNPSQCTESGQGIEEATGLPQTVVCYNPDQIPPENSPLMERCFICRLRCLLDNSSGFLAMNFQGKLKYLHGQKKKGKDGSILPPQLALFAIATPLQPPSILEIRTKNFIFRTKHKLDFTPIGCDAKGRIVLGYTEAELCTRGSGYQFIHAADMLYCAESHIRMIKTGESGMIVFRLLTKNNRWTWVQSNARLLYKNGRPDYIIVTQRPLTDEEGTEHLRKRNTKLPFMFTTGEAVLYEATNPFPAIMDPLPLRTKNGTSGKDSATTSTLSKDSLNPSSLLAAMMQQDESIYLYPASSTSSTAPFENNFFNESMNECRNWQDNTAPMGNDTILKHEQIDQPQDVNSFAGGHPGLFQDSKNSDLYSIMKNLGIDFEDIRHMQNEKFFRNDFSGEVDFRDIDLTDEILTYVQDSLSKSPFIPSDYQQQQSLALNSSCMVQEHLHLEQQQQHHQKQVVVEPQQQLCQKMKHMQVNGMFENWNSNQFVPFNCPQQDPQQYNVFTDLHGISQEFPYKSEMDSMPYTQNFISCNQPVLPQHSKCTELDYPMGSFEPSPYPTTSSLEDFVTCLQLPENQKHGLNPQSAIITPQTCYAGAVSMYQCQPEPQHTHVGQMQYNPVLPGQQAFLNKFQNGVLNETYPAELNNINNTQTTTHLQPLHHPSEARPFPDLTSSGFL
# Cardio protect: cardioprotection against H2O2-induced cell death, primary screen, uHTS, H9c2 cells, ATPLite luminescence | 0.63% of 360,000 active | protection from H2O2 cell death, % at 20 µM | H9c2 cardiomyocytes, H2O2 injury protection, 2 h | AID 588492, 2011;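 active = compounds giving at least 50% protection of heart cells from peroxide-induced death in the single-dose screen, raw or plate-pattern-corrected value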
# A number is an active result; i = inactive; ? = inconclusive; nt = no result given.
SMILES,AI-2 QS mod,GRIN3A LBD mod,Mot1-301 SUMO,NTR1 agonist,AHR act,Cardio protect
CC(=O)c1cccc(NC(=O)CSCc2ccccc2)c1,i,i,nt,i,i,i
Cc1ccc2nc(SCC(=O)Nc3ncccn3)[nH]c2c1,i,i,i,i,i,i
Oc1cccc(Nc2nc(-c3ccccc3Cl)nc3ccccc23)c1,i,17,i,i,i,i
O=C(O)c1ccc(Nc2nc(-c3ccccc3)nc3ccccc23)cc1,i,i,i,i,i,i
COc1ccc(OC)c(NC(=O)c2cnn(-c3ccccc3)c2C)c1,i,i,i,i,76.3,i
O=C(Nc1ccccc1C(=O)O)c1ccc(NC(=O)C2CC2)cc1,i,i,i,i,i,i
O=C(Nc1ccccc1Oc1ccccc1)c1cccc([N+](=O)[O-])c1,i,i,i,i,77,i
CCOC(=O)CC(=O)CSc1ccc2nnc(-c3cccc(F)c3)n2n1,i,i,i,i,i,i
O=C1/C(=C/c2cccc([N+](=O)[O-])c2)CCc2ccccc21,i,11,i,i,i,i
N#CCc1ccc(NC(=O)CSc2nnc(C3CC3)n2C2CC2)cc1,nt,i,i,i,i,i
CC(=O)Nc1ccc(Nc2cc(C)nc3c(-c4ccccc4)cnn23)cc1,nt,33,i,nt,i,i
COc1cc(NCCC(=O)c2cccs2)c(OC)cc1Cl,i,i,i,i,51,i
CCCNc1nc(Nc2ccc(C)cc2)nc(N2CCCC2)n1,i,i,i,i,50,i
Oc1ccc(-c2csc(-c3cccnc3)n2)c(O)c1,i,i,i,i,i,i
O=C(COc1ccccc1)Nc1nnc(-c2ccc(Cl)cc2)o1,-90,i,i,i,i,i
Cc1nc(-c2ccccc2)sc1-c1ccn[nH]1,i,i,i,i,i,i
COc1ccc(/C=N\NC(=O)c2cccc(F)c2)cc1COc1ccccc1,i,16,i,i,64,i
Cc1ccc(S(=O)(=O)N2CCN(C(=O)c3cc(S(=O)(=O)N(C)C)ccc3N3CCCC3)CC2)c(C)c1,nt,i,nt,i,nt,i
Cc1nn(C)cc1S(=O)(=O)Nc1ccc(F)c(F)c1,i,i,i,i,i,i
C(=N\N(Cc1ccccc1)c1ccccc1)/c1cccnc1,i,i,i,i,i,i
O=C(Nc1ccc(Br)cc1)c1ccc(N2C(=O)C3CC=C(Cl)CC3C2=O)cc1 (stereo unspecified),i,26.5,i,i,i,i
Oc1ccc(-c2nc(-c3ccc(O)c(O)c3)cs2)cc1,i,21.1,i,i,i,53.0
Cc1cc(/C=C(\C#N)C(=O)NCc2ccccc2)c(C)[nH]1,nt,nt,nt,nt,nt,i
COc1ccc(-c2cc(NC=O)c3ncc(-c4ccc(C(C)=O)cc4)n3c2)cn1,nt,nt,nt,nt,nt,64
c1ccc(Nc2nc(-c3ccccc3)nc3ccccc23)cc1,i,11,i,i,i,i
SMILES,AI-2 QS mod,GRIN3A LBD mod,Mot1-301 SUMO,NTR1 agonist,AHR act,Cardio protect
CCC/C=C/c1ccc(CN2C(CC(C)C)C(=O)N(Cc3cn(CC4CCCCC4)nn3)CCS2(=O)=O)cc1 (stereo unspecified),nt,nt,nt,nt,nt,i
CC(=O)Nc1cc(-c2ccc(N3CCN(C)CC3)cc2)cn2c(-c3cccc(C(C)=O)c3)cnc12,nt,nt,nt,nt,nt,i
Cc1nc(NC(=O)Nc2ccc(Cl)cc2)sc1C,i,12.1,i,i,i,i
Cc1ccc(NC(=O)Nc2nnc(Cc3ccc([N+](=O)[O-])cc3)s2)cc1C,i,25.1,i,i,i,i
Clc1ccc2c(NCc3ccccn3)ncnc2c1,i,i,i,i,59,i
COc1ccc(C(=O)Nc2ccc3c(c2)OCCO3)c(OC)c1,nt,nt,nt,nt,nt,i
O=C(CN1c2ccccc2Sc2ccccc21)N/N=C/c1ccc([N+](=O)[O-])cc1,i,32,i,i,i,i
CN(C(=O)c1cccc(NC(=O)Cc2ccc(NC(=O)C3CCCN(C(=O)C4CCC4)C3)cc2)c1)C1CCCCC1 (stereo unspecified),nt,i,nt,nt,nt,i
CCOC(=O)C1(C)CCN1C(=O)c1cccc(C(F)(F)F)c1 (stereo unspecified),nt,nt,nt,nt,nt,i
O=S(=O)(c1cccc(NC(=S)N2CCN(c3cccc(Cl)c3)CC2)c1)C(F)F,i,26,i,i,i,i
Cc1cc(C(=O)NNC(=S)NC2CCCCC2)cs1,i,i,i,i,i,i
CCn1c(-c2ccc(N(C)C)cc2)nc2ccccc21,i,i,i,i,54.2,i
CC(C)C(=O)Nc1ccc(NC(=O)c2ccc(COc3ccccc3)cc2)cc1,i,16.3,i,i,i,i
Cc1cccc(OCC(=O)N(Cc2ccco2)C2CCS(=O)(=O)C2)c1C (stereo unspecified),i,i,i,i,i,i
Oc1ccc(N2CCN(CC(O)c3ccccc3)CC2)cc1 (stereo unspecified),i,32.3,i,i,i,i
COc1ccc2nc3cccc(OC)c3nc2c1,i,i,i,i,i,58
O=C(OCc1cn([C@H]2C[C@H](c3ccccc3)N(Cc3cccs3)C[C@@H]2O)nn1)c1ccccc1,nt,nt,nt,nt,nt,i
N#CC12CCCCC1CC1CCCCC1(C#N)N2Cc1ccccn1 (stereo unspecified),i,10,i,i,i,i
Cc1ccc(-c2cn3cccc(C)c3n2)cc1,i,23.4,nt,nt,nt,i
NS(=O)(=O)c1cc(C(=O)OCC(=O)N2CCc3ccccc3C2)ccc1Cl,nt,i,i,i,i,i
Cc1ccc2[nH]cc(CCNC(=O)c3cccs3)c2c1,i,i,i,i,nt,i
COc1nc(C)nc(C)c1Oc1ccc(Cl)cc1Cl,i,i,i,i,i,i
Cc1c(NC(=O)c2cccs2)cccc1-c1nc2ccccc2s1,i,i,387,i,i,i
CCNC(=S)N1N=C2c3ccccc3CCC2C1c1ccc(F)cc1 (stereo unspecified),i,i,i,i,51.4,i
CCOC(=O)c1c(NC(=O)C(=O)N/N=C/c2ccc(O)c(OC)c2)sc2c1CCCCC2,i,i,i,i,i,53
CCOc1ccc(NC(=O)CC2C(=O)N(c3ccc(OC)c(Cl)c3)C(=S)N2C2CC2)cc1 (stereo unspecified),i,25,i,i,i,i
COc1cc(-c2noc(C)c2C#Cc2ccc(N)cc2)cc(OC)c1OC,i,i,i,i,i,i
N#Cc1ccccc1NC(=O)CNc1ccc(Cl)c(C(F)(F)F)c1,?,i,i,i,65,i
